# Test results reported in PubChem BioAssay (NCATS).
# Unmarked numbers belong to inactive results. Records with an inconclusive call do not appear. For some of these results: Entries with a potency or affinity are not part of this list. Active and inactive are the calls of the source. Unless noted, no rule for the calls is given here.
# Tests used:
# [1] = Ebola virus entry assay, green fluorescence channel
# [2] = Ebola virus entry assay, blue channel fluorescence
# [3] = Ebola virus entry assay, ratio channel
# [4] = Ebola virus entry assay, reporter ratio channel; Channel type: primary
# [5] = Ebola virus entry assay, blue channel (ratio component)
# [6] = qHTS assay for measurement of the activity of small molecule inhibitors on Zika virus induced Caspase-3 activity in human iPSC derived neural progenitor cells (hNPCs) (AID 1224857; active = well fitted inhibition curve with a large enough effect; also: % of control where 0% means no effect; nearly all actives have a fitted effect of over 65% in size); details: hNPCs ZIKV-induced caspase-3/7, Caspase-Glo luminescence, 6 h; series mostly up to 45.7 µM
# Summary of the method: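 Caspase-3/7 induction by a 6-hour ZIKV infection was quantified with a luminescent Caspase-Glo 3/7 reagent incubated 30 minutes at room temperature. Compounds were preincubated with hNPCs for 1 hour; inhibition was calculated against uninfected and infected control wells.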
# [7] = qHTS assay for measurement of the activity of small molecule inhibitors on Zika virus induced Caspase-3 activity in human astrocytoma cells (AID 1224859; active = well fitted inhibition curve with a large enough effect;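 also: plate controls were ZIKV-infected untreated cells for no effect and uninfected cells for full effect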); details: SNB-19 ZIKV-induced caspase-3/7, luminescence, 6 h; series mostly up to 45.7 µM
# Summary of the method: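 In SNB-19 cells plated at 250 cells/well and grown 16-20 h, compounds were applied 1 h before ZIKV (2 FFU/cell). Six hours later caspase-3/7 luminescence was recorded.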
# For efficacy in this document: 0% is about no effect.
Structure (SMILES),efficacy [1],outcome [2],outcome [3],AC50 [4],outcome [5],AC50 [3],outcome [4],AC50 [2],Potency [6],outcome [7]
CC(C)(C)CC(=O)OCC(=O)[C@@]1(O)CC[C@H]2[C@@H]3CCC4=CC(=O)C=C[C@]4(C)[C@H]3[C@@H](O)C[C@@]21C,47.7%,inactive,inactive,28.2 µM (active),inactive,–,–,–,–,–
COC[C@@H](c1ccc(C(F)(F)F)cc1)N1CCN(C2(C)CCN(C(=O)c3c(C)ncnc3C)CC2)C[C@H]1C,69.2%,inactive,–,25.1 µM (active),inactive,25.1 µM (active),–,–,–,–
C[C@@H]1CCN(C(=O)[C@H](CCCN=C(N)N)NS(=O)(=O)c2cccc3c2NC[C@H](C)C3)[C@@H](C(=O)O)C1,-39.7%,inactive,inactive,–,inactive,–,inactive,–,–,–
O=C(/C=C/c1ccccc1)NCCO,100%,inactive,inactive,39.8 µM (active),inactive,–,–,–,–,–
CC(=O)N(CC(=O)N(C)C)c1ccccc1,35.3%,inactive,inactive,–,inactive,–,inactive,–,–,–
C=CCNc1nc(NCC=C)nc(N2CCN(C(c3ccc(F)cc3)c3ccc(F)cc3)CC2)n1,31%,inactive,inactive,–,inactive,–,inactive,–,–,–
C#C[C@]1(O)CC[C@H]2[C@@H]3[C@H](C)CC4=C(CCC(=O)C4)[C@H]3CC[C@@]21C,42.7%,inactive,–,15.8 µM (active),inactive,15.8 µM (active),–,–,–,–
CC1=C(CC(=O)O)c2cc(F)ccc2/C1=C\c1ccc(S(C)(=O)=O)cc1,40.3%,inactive,inactive,39.8 µM (active),inactive,–,–,–,–,–
O=C(COc1ccc(Cl)cc1)N1CCN(Cc2ccc3c(c2)OCO3)CC1,71.8%,inactive,inactive,39.8 µM (active),inactive,–,–,–,–,–
CCNC(=O)NCCCOc1cccc(CN2CCCCC2)c1,42.2%,inactive,inactive,–,inactive,–,inactive,–,–,–
CCCC(=O)OC[C@@H](OC(=O)CCC)[C@@H](OC(=O)CCC)[C@H](Cn1c2nc(=O)[nH]c(=O)c-2nc2cc(C)c(C)cc21)OC(=O)CCC,140%,inactive,inactive,–,inactive,–,inactive,–,–,–
CCCCCC(=O)O[C@]1(C(C)=O)CC[C@H]2[C@@H]3CCC4=CC(=O)CC[C@]4(C)[C@H]3CC[C@@]21C,74.4%,inactive,inactive,–,inactive,–,inactive,–,–,–
CC1=C(C)C(=O)C(CCCCC#CCCCC#CCO)=C(C)C1=O,49.4%,inactive,inactive,–,inactive,–,inactive,–,–,–
CCN(CC)CC(=O)Nc1c(C)cccc1C(=O)OC,26%,inactive,inactive,–,inactive,–,inactive,–,–,–
Nc1nc2ccccc2n1Cc1ccc(F)cc1,54.1%,inactive,inactive,39.8 µM (active),inactive,–,–,–,–,–
Nc1ccc2c(c1)CN1C(=O)c3ccccc3C1=N2,64.3%,inactive,inactive,–,inactive,–,inactive,–,–,–
C[C@]12CCC(=O)C=C1[C@@H]1C[C@@H]1[C@H]1[C@@H]3[C@@H]4C[C@@H]4[C@@]4(CCC(=O)O4)[C@@]3(C)CC[C@@H]12,65.1%,inactive,inactive,39.8 µM (active),inactive,–,–,–,–,–
CNC[C@H](O)c1ccc(O)c(O)c1,27.1%,inactive,inactive,–,inactive,–,inactive,–,–,–
O=C(CS)Nc1ccccc1,30.5%,inactive,inactive,25.1 µM (active),inactive,–,–,–,–,–
O=C(Nc1ccc(S(=O)(=O)N2CCOCC2)cc1)c1cc(Cl)ccc1NS(=O)(=O)c1ccc(Cl)s1,119%,inactive,inactive,39.8 µM (active),inactive,–,–,–,–,–
CN1CCOC(c2ccccc2)c2ccccc2C1 (configuration not stated),45.6%,inactive,inactive,39.8 µM (active),inactive,–,–,–,–,–
Nc1ccc(C(=O)N2CC3CC(CN(Cc4ccccc4)C3)C2)cc1,68.8%,inactive,inactive,31.6 µM (active),inactive,–,–,–,–,–
COc1cc(NS(=O)(=O)c2ccc(N)cc2)nc(OC)n1,31.6%,inactive,inactive,–,inactive,–,inactive,–,–,–

Structure (SMILES),efficacy [1],outcome [2],outcome [3],AC50 [4],outcome [5],AC50 [3],outcome [4],AC50 [2],Potency [6],outcome [7]
NCCc1ccc(O)c(O)c1,28.6%,inactive,inactive,–,inactive,–,inactive,–,–,–
CC[N+](CC)(CC)CCOc1ccc(/C=C/c2ccccc2)cc1,64.2%,inactive,inactive,39.8 µM (active),inactive,–,–,–,–,–
CCOCCn1c(N2CCCN(C)CC2)nc2ccccc21,58.4%,inactive,inactive,39.8 µM (active),inactive,–,–,–,–,–
COc1ccc(-c2nc3ccc(C4=NNC(=O)CC4C)cc3[nH]2)cc1 (configuration not stated),23.5%,inactive,–,14.1 µM (active),inactive,14.1 µM (active),–,–,–,–
COc1ccc(S(=O)(=O)N2c3ccc(Cl)cc3[C@@](O)(c3ccccc3Cl)[C@H]2C(=O)N2CCC[C@@H]2C(N)=O)cc1OC,45%,–,–,10 µM (active),inactive,10 µM (active),–,10 µM (active),–,–
CCC(=O)O[C@]1(C(=O)SCF)[C@H](C)C[C@H]2[C@@H]3C[C@H](F)C4=CC(=O)C=C[C@]4(C)[C@@]3(F)[C@@H](O)C[C@@]21C,69.2%,inactive,inactive,–,inactive,–,inactive,–,–,–
CN(C(=O)CCCOc1ccc2[nH]c(=O)ccc2c1)C1CCCCC1,72.6%,inactive,inactive,–,inactive,–,inactive,–,–,–
CC(=O)[C@@]1(O)CC[C@H]2[C@@H]3C[C@H](C)C4=CC(=O)CC[C@]4(C)[C@H]3CC[C@@]21C,52.6%,inactive,inactive,–,inactive,–,inactive,–,–,–
CCCCC(=O)O[C@]1(C(=O)CO)CC[C@H]2[C@@H]3CCC4=CC(=O)CC[C@]4(C)[C@H]3[C@@H](O)C[C@@]21C,66.7%,inactive,inactive,–,inactive,–,inactive,–,–,–
NS(=O)(=O)c1ccc(N2CCCCS2(=O)=O)cc1,-36.2%,inactive,inactive,–,inactive,–,inactive,–,–,–
Nc1c2c(nc3ccccc13)CCCC2O (configuration not stated),42.6%,inactive,inactive,–,inactive,–,inactive,–,–,–
Oc1ccc(/C=C/c2cc(O)cc(O)c2)cc1,48.9%,inactive,inactive,–,inactive,–,inactive,–,–,–
CC/C(=C(/CC)c1ccc(O)cc1)c1ccc(O)cc1,26.9%,inactive,inactive,–,inactive,–,inactive,–,–,–
CC(C)NCCCC1(C(N)=O)c2ccccc2-c2ccccc21,42.8%,inactive,inactive,–,inactive,–,inactive,–,–,–
Nc1cc(C(F)(F)F)ccc1S,-31.2%,inactive,inactive,–,inactive,–,inactive,–,–,–
OC(c1ccccc1)(c1ccccc1)C1CCNCC1,37.5%,–,–,15.8 µM (active),–,15.8 µM (active),–,20 µM (active),inactive,inactive
CCc1ccc(C2CCNCC2)cc1,65.4%,–,inactive,31.6 µM (active),–,–,–,25.1 µM (active),inactive,inactive
O=C(N[C@H]1N=C(c2ccccc2F)c2cccc3c2N(CC3)C1=O)c1cc2ccccc2[nH]1,-43.7%,–,–,20 µM (active),–,20 µM (active),–,17.8 µM (active),inactive,inactive
Cc1nnc2n1-c1sc(CCc3ccc(CC(C)C)cc3)cc1C(c1ccccc1Cl)=NC2C (configuration not stated),144%,–,–,31.6 µM (active),–,31.6 µM (active),–,39.8 µM (active),inactive,inactive
CC(=O)OC1(c2ccccc2)CCN(CCc2ccccc2)CC1,56.2%,–,–,31.6 µM (active),–,31.6 µM (active),–,31.6 µM (active),inactive,inactive
COc1ccc2[nH]cc(CCN(C(C)C)C(C)C)c2c1,45.7%,–,–,31.6 µM (active),–,31.6 µM (active),–,39.8 µM (active),inactive,inactive
C[C@@H]1O[C@@H](O[C@@H]2C=C3CC[C@@H]4[C@H](CC[C@]5(C)[C@@H](c6ccc(=O)oc6)CC[C@]45O)[C@@]3(C)CC2)[C@H](O)[C@H](O)[C@H]1O,35.7%,–,–,7.94 µM (active),–,7.94 µM (active),–,8.91 µM (active),inactive,inactive
